The supplement of paper PMC6555819

Key:
Experiment in all cases: PBM binding z-score (relative to random genomic background probes); higher = stronger binding; sequences stand for … in GC…GCGATTGACAGCGTAGAATGAAGG
[1] = system: FXR:RXRa (NR concentration 270 nM, RXRa partner concentration 90 nM)
In short: (§1)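 For binding z-scores, the reference was random background probes on custom Agilent 4×180K protein-binding microarrays. These arrays were incubated 1 h with ligand-free nuclear receptor dimers in PBS pH 7.4, 2% milk, 0.02% Triton X-100, 1 mM DTT, 0.2 mg/mL BSA and 0.4 mg/ml salmon testes DNA. Fluorescence was scanned after antibody detection of each partner (one per run) and regression-normalized.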

[2] = system: LXRa:RXRa (NR concentration 270 nM, RXRa partner concentration 90 nM)
In short: as §1

[3] = system: LXRa homodimer (NR concentration 270 nM)
In short: as §1

[4] = system: LXRb:RXRa (NR concentration 270 nM, RXRa partner concentration 90 nM)
In short: as §1

[5] = system: LXRb homodimer (NR concentration 270 nM)
In short: as §1

[6] = system: PPARa:RXRa (NR concentration 270 nM, RXRa partner concentration 90 nM)
In short: as §1

[7] = system: PPARg:RXRa (NR concentration 180 nM, RXRa partner concentration 90 nM)
In short: as §1

[8] = system: PPARg:RXRa 270nM:90nM, anti-RXR (NR concentration 270 nM, RXRa partner concentration 90 nM)
In short: as §1

[9] = system: PPARg:RXRa 30nM:10nM, anti-RXR (NR concentration 30 nM, RXRa partner concentration 10 nM)
In short: as §1

[10] = system: PPARg:RXRa 90nM:30nM, anti-RXR (NR concentration 90 nM, RXRa partner concentration 30 nM)
In short: as §1

[11] = system: PPARg:RXRa DBDmut IVT, anti-RXR (DBD mutation: RXRa K156A/R161A, NR concentration 270 nM, RXRa partner concentration 90 nM)
In short: as §1

[12] = system: PPARg:RXRa IVT, anti-PPARg (NR concentration 270 nM, RXRa partner concentration 90 nM)
In short: as §1

[13] = system: PPARg DBDmut:RXRa IVT, anti-PPARg (DBD mutation: PPARg1 K132A/R137A, NR concentration 270 nM, RXRa partner concentration 90 nM)
In short: as §1

[14] = system: PPARg DBDmut IVT, anti-PPARg (DBD mutation: PPARg1 K132A/R137A, NR concentration 270 nM)
In short: as §1

[15] = system: PPARg homodimer (NR concentration 180 nM)
In short: as §1

[16] = system: PXR:RXRa (NR concentration 270 nM, RXRa partner concentration 90 nM)
In short: as §1

[17] = system: PXR homodimer (NR concentration 270 nM)
In short: as §1

[18] = system: RARa:RXR (NR concentration 270 nM, RXRa partner concentration 90 nM)
In short: as §1

[19] = system: RARa homodimer (NR concentration 270 nM)
In short: as §1

[20] = system: RARb:RXRa (NR concentration 270 nM, RXRa partner concentration 90 nM)
In short: as §1

Sequence	PBM binding z-score [1]	PBM binding z-score [2]	PBM binding z-score [3]	PBM binding z-score [4]	PBM binding z-score [5]	PBM binding z-score [6]	PBM binding z-score [7]	PBM binding z-score [8]	PBM binding z-score [9]	PBM binding z-score [10]	PBM binding z-score [11]	PBM binding z-score [12]	PBM binding z-score [13]	PBM binding z-score [14]	PBM binding z-score [15]	PBM binding z-score [16]	PBM binding z-score [17]	PBM binding z-score [18]	PBM binding z-score [19]	PBM binding z-score [20]
CCTATTAGTTGACCATAAAGGCAACCGAAGCTCG	0.384	0.566	0.992	0.76	0.816	-0.0568	0.377	0.275	0.147	0.00767	0.277	0.572	0.612	1.06	1.55	0.343	1.08	0.436	2.45	0.404
TCATATAGGTAAAAGGTAAAAGTCGGTGTGGTAA	1.72	1.53	0.146	1.47	0.114	4.59	7.89	7.76	7.87	8.16	5.05	4.32	0.348	1.01	1.81	1.39	0.507	1.78	2.04	0.854
CCGACTGGGGCAAAGGTGACCATACTCAGTACGA	0.275	0.171	-0.478	0.634	-1.65	4.77	10.3	8.5	8.35	9.3	5.54	5.24	0.207	-0.959	1.34	0.701	-0.655	1.65	-0.317	1.62
GGAACGAGTGCAAAGTTGATAGCATCTGTCGACG	0.106	-0.0741	-0.379	-0.315	-0.482	1.8	2.13	3.33	0.95	3.02	-0.204	0.102	-0.12	0.22	-0.16	0.715	0.211	0.728	-0.6	0.396
GCGACTGGGGCATCAGAAGGTTACCATAACTTAA	-0.0561	0.0873	-0.311	1.22	-0.607	1.65	1.43	1.22	-0.0101	0.461	3.59	3.39	0.195	-0.175	0.756	0.582	-0.271	0.988	-0.432	1.2
ATCTCTAGGTAAAGTTCAGTGGAAGATCGATAGA	1.56	2.02	1.68	1.29	1.27	2.23	2.75	3.85	2.32	3.46	2.46	2.61	1.21	1.71	1.29	2.07	1.8	1.44	1.81	2.86
GCTCGGAGGACAAGGTTAGAGCTTTGTCCGTAGA	-0.181	-0.186	-1.07	-0.329	-0.89	0.169	-0.843	0.0367	-1.07	-0.395	-0.578	-0.435	-1.46	-0.888	-0.772	-0.186	-0.847	-0.266	-1.1	1.45
CCTACTGGGCCACGAAAGGTCGTTGATTCAGTGA	0.933	1.81	0.373	1.5	-0.704	2.67	2.53	2.93	0.0833	1.96	5.8	5.18	-0.547	-0.744	1.16	2.77	0.256	2.19	-0.764	1.84
TCTTGTAGATCAACAGGTTAAGAAAGCTGGCCAA	0.41	0.634	-0.164	0.757	-0.124	1.33	0.000535	1.83	2.88	2.37	1.96	0.82	0.047	0.206	0.081	0.51	0.0471	0.981	-0.173	0.375
TTACGAAGGTGAGCTGAGGTCGTTGATCCAACTC	2.65	1.46	-0.333	0.8	-0.914	1.52	0.0154	0.637	-0.115	0.0816	0.758	1.28	-0.294	-0.134	0.215	5.29	0.95	1.56	-0.794	1.79
TCTCGGAGGACACGGAGGTCAGAGCTTTCCAGAG	1.72	1.54	0.806	1.13	-1.06	2.22	0.548	1.54	1.85	1.75	1.26	1.06	-0.769	-1.39	1	2.45	2.46	2.29	-0.596	3.25
TCTATTAGTTGATTAGGGCTACCGAAACAGCGGA	0.263	0.345	-0.0589	0.351	0.304	0.505	0.0193	2.26	3.84	2.98	1.71	0.487	0.367	0.888	1.29	0.181	0.128	0.22	0.748	0.309
CCTATTAGTTGACCATAAGGGCAAGCGAAGCTCG	0.766	0.114	0.254	0.218	0.573	0.369	0.36	0.458	-0.0041	0.237	0.132	0.158	-0.0196	0.32	1.47	0.536	0.56	0.913	1.9	1.65
AATCCAGGGTCACTAGGCCAGAGTAGGTACGAAT	5.69	4.8	0.376	3.92	0.621	5.78	7.8	6.61	3.93	5.73	3.69	5.76	1.17	1.11	2.8	3.49	0.164	4.74	0.405	4.36
